# Compounds with a hit are over-represented: about 3.2% of the library has one in this group of screens.
# rCAG RNA binder = molecules binding r(CAG) RNA repeats. r(CAG) RNA repeat, TO-PRO-1 dye displacement fluorescence. inhibition, % at 3 µM. 1.3% of 370,000 active. AID 651821;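 active = inhibition above the plate cutoff, the mean of all test compounds on that plate plus 3 SD, cut at about 35% in these data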;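 note: 0% = DMSO alone and 100% = 100 µM mitoxantrone as full dye displacement; higher means more dye released from RNA so lower well fluorescence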
# HGIII-sPLA2 inh = Inhibits HGIII-sPLA2 liposome hydrolysis, primary screen; Q9NZ20; inhibition, % at 12.2 µM; QFRET BODIPY PC-A2 liposome hydrolysis, fluorescence; 0.56% of 370,000 active;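 active = inhibition above mean plus 3 SD of compounds lying within the high and low control bounds, cut at about 19% in these data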;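 note: 0% = median of test compound wells and 100% = no enzyme DMSO wells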
# Target sequence (Q9NZ20 whole entry, looked up): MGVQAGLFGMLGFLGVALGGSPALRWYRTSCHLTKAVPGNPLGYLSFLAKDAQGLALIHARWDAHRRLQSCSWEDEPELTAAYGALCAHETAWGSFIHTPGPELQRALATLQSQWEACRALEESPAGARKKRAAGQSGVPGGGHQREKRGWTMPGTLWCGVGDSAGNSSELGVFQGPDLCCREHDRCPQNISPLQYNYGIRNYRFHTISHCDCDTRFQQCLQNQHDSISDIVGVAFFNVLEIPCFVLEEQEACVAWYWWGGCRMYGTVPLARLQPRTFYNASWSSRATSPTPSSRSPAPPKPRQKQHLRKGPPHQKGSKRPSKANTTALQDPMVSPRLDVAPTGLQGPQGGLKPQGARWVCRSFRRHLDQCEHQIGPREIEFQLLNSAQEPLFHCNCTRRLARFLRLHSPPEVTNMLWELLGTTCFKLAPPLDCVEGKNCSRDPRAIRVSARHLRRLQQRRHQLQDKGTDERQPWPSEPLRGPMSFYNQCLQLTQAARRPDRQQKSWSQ
# MsrA inhibitor = bovine MsrA inhibition. 0.75% of 360,000 active. inhibition, % at 15.5 µM. purified bovine MsrA, absorbance read-out. AID 651718; in the data active = inhibition above about 4.5%;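 note: 0% = vehicle wells with enzyme and 100% = reference inhibitor wells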
# PG9 Ab binder = PG9 antibody binding by small molecule; TR-FRET gp120-PG9 antibody binding; inhibition, % at 6.7 µM; 0.43% of 360,000 active; in the data active = inhibition above about 8.5%
# bovine MsrA act = activators of bovine methionine sulfoxide reductase A; purified bovine MsrA, absorbance read-out; activation, % at 10.6 µM; 0.3% of 360,000 active; AID 602163; in the data active = activation above about 7.5%;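 note: 0% = vehicle and 100% = reference activator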
# sPLA2 confirm = human GIII-sPLA2 inhibition, confirmation. shares compounds with HGIII-sPLA2 inh. recombinant hGIII-sPLA2, BODIPY PC-A2 QFRET fluorescence. inhibition, % at 12.2 µM. 34% of 2,000 active. AID 743280;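 active = mean inhibition across triplicates above the hit cutoff set in the earlier primary screen, cut at about 19% in these data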;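 note: 0% = enzyme with DMSO and 100% = DMSO wells lacking enzyme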
# 535nm interf = 535nm fluorescence interference, HGIII-sPLA2 counter-screen. shares compounds with HGIII-sPLA2 inh. BODIPY FL product fluorescence interference, QFRET. inhibition, % at 12.2 µM. 8.5% of 2,000 active;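 active = average inhibition above the solvent-only control mean plus 3 SD, cut at about 6% in these data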;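 note: 0% = DMSO with substrate plus product and 100% = DMSO with substrate alone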
# 535nm interf DR = 535nm optical interference dose response, HGIII-sPLA2 counter-screen. 240 tested, under 10 active. IC50, µM. BODIPY FL product fluorescence interference, cell-free. shares compounds with HGIII-sPLA2 inh. AID 743455;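 active = IC50 at or below 10 µM; inactive = IC50 above 10 µM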
# * = called active by the depositor; . = no result given.
SMILES,rCAG RNA binder,HGIII-sPLA2 inh,MsrA inhibitor,PG9 Ab binder,bovine MsrA act,sPLA2 confirm,535nm interf,others
CCN(CC)C(=O)CC[C@@H]1CC[C@]2(CCCN(C(=O)c3ccno3)C2)O1,3.4,8.2,.,.,.,.,.,
COc1cc(NC(=O)c2[nH]c(C)c(C(C)=O)c2C)c(OC)cc1Cl,.,6.1,.,.,.,.,.,
CC(=O)OCC1OC(n2cc(F)c(=O)[nH]c2=O)C(OC(C)=O)C1OC(C)=O (stereo not given),-1.1,19.5*,-0.1,1.9,1.2,0.9,-6.7,
O=C(c1cccc(F)c1)N1CCCC(c2nc(-c3cccs3)no2)C1 (stereo not given),0.1,-4.0,.,.,.,.,.,
COC(=O)[C@H](CC(C)C)N(CCc1cn(Cc2ccc(C)cc2)nn1)S(=O)(=O)c1ccc(F)cc1Br,3.0,-9.3,.,.,.,.,.,
CC(=O)Nc1nc(C)c(C(C)=O)s1,4.4,3.4,1.4,7.8,-1.1,.,.,
O=C(O)c1cc(O)ccc1N=Nc1ccccc1,3.4,20.4*,4.6*,-0.8,-1.9,-2.2,-3.8,
CCCn1c(NC(=O)c2ccccc2)nc(Cc2ccccc2)c1Cc1ccccc1,6.4,6.9,.,.,.,.,.,
Cc1ccc(/C=N/N=C2/NC(=O)C(CC(=O)Nc3ccc(Cl)cc3)S2)o1 (stereo not given),7.2,-9.9,0.7,1.0,-1.7,.,.,
COc1ccc(-c2ccc(C(=O)Nc3cccc(N(C)C)c3)c3occc23)c(C)c1,10.2,19.7*,2.2,-2.3,-4.4,15.9,7.7*,
CP(C)(=O)CCP(=O)(c1ccccc1)c1ccccc1,-1.1,19.4*,0.6,-3.4,-5.2,17.1,1.9,
COC(=O)c1ccc(C(=O)Nc2ccc3c(c2)C(=O)NC3=O)cc1,8.6,22.5*,0.1,3.7,-6.0,0.1,6.8*,
CCS(=O)(=O)Nc1ccc2c(c1)C(=O)N(C)[C@@H]1CC[C@H](CC(=O)N[C@@H]3CCN(Cc4ccccc4)C3)O[C@H]1CO2,8.7,20.0*,.,.,.,-0.7,-11.7,
Cc1ccc(C(=O)Nc2sc(C)c(C)c2C(=O)c2ccccc2)cc1,2.6,23.3*,0.6,2.7,-1.0,-4.3,-6.0,
CC1(C)CC(=O)N(CC(=O)N2CCN(c3cccc(C(F)(F)F)c3)CC2)c2ccccc2S1(=O)=O,3.0,5.7,.,.,.,.,.,
Cc1ccc(C(=O)NC(=S)Nn2cnnc2)cc1,0.1,6.9,-1.3,-1.2,-0.9,.,.,
O=C(NCC1CCCO1)C(=O)NCC(c1ccco1)N1CCN(c2ccccc2)CC1 (stereo not given),-8.5,18.1,-0.4,-1.5,-2.8,.,.,
O=C(NC(=S)Nc1cccc(S(=O)(=O)NC2=NCCC2)c1)c1cc(-c2ccco2)nc2ccccc12,7.6,-12.8,-0.4,-0.4,-2.6,.,.,
c1cn2c(NC3CCCC3)c(-c3ccc(N4CCOCC4)cc3)nc2cn1,3.8,6.8,0.9,1.0,0.9,.,.,
CCOC(=O)CC[C@@H]1CC[C@]2(CCCN(Cc3nccs3)C2)O1,1.1,14.9,.,.,.,.,.,
O=C(NNc1nc(-c2ccccc2)cs1)c1ccco1,18.5,26.7*,-1.0,-0.8,-0.1,29.2*,4.4,535nm interf DR=>122
S=c1[nH]nc(COc2ccccc2)n1-c1ccc(Cl)cc1,0.9,21.9*,0.8,1.3,2.1,33.2*,-0.9,535nm interf DR=>122
COc1ccc(NC(=O)CSc2nnc(COc3ccccc3)n2Cc2ccco2)cc1OC,1.8,-8.8,-0.9,-0.4,1.0,.,.,
O=C(NC(=S)Nn1cnnc1)c1cccc(Br)c1,1.8,21.9*,0.0,1.1,-4.7,4.4,-1.8,
CCOCCCNC(=S)Nc1ccc(Br)cc1Cl,-3.4,20.1*,1.0,-0.7,-3.0,4.8,-6.3,
SMILES,rCAG RNA binder,HGIII-sPLA2 inh,MsrA inhibitor,PG9 Ab binder,bovine MsrA act,sPLA2 confirm,535nm interf,others
Nc1ccc(C(=O)OCC(=O)N2c3ccccc3Sc3ccccc32)cc1[N+](=O)[O-],5.1,-7.7,-0.9,-1.0,-0.6,.,.,
COc1ccc(-c2csc(NC(=O)CSc3nc(C)cs3)n2)cc1,0.9,-18.6,-0.4,0.1,-13.8,.,.,
COC(=O)[C@]12C[C@H](CC(=O)N3CCC(c4ccccc4)CC3)C(=O)N(Cc3ccc(Cl)cc3Cl)C1=C[C@H](C(C)(C)C)O[C@@H]2C,4.4,0.0,.,.,.,.,.,
CCC(=O)Nc1cccc(NC(=S)NC(=O)c2ccc(Cl)cc2Cl)c1,5.7,21.0*,1.2,1.8,-5.5,5.5,-6.7,
CC(CCN1CCC(C(O)(c2ccccc2)c2ccccc2)CC1)Oc1cccc(Br)c1 (stereo not given),4.9,-23.1,.,.,.,.,.,
CC1=C(C(=O)N(C(C)C)C(C)C)CC(CC(=O)NCc2cccc3ccccc23)C(=O)N1CCCN1CCCC1=O (stereo not given),-0.1,2.0,0.4,-0.9,-8.5,.,.,
Cc1ccc2c(c1)c1c(n2CC(O)CN2CCCCC2C)CCCC1 (stereo not given),-1.9,-12.6,0.1,-1.3,0.2,.,.,
O=[N+]([O-])c1ccc(N=Nc2ncc[nH]2)cc1,-1.1,-6.3,1.5,-4.0,-7.0,.,.,
CCN1CCCCC(NC(=O)c2cc(OC)c(OC)c(OC)c2)C1=O (stereo not given),0.6,11.0,.,.,.,.,.,
CC(C)C[C@H]1COc2cc(Br)ccc2S(=O)(=O)N1Cc1cn(Cc2ccc(F)cc2)nn1,1.3,0.8,.,.,.,.,.,
COc1cccc(N=Nc2ccc3ccccc3c2O)c1,5.4,8.1,-0.8,-1.8,-4.3,.,.,
CC1CN(Cc2ccccc2Cl)CC(C)O1 (stereo not given),-1.0,19.4*,0.0,0.6,-3.1,-1.0,-10.2,
CN(/N=C/c1ccc2c(c1)OCO2)c1ccccc1,0.2,22.6*,3.6,-2.8,-2.6,41.5*,6.6*,
CNC(=S)/N=C(\Nc1ccc(C)cc1)c1ccccc1,2.8,20.8*,0.6,0.7,-2.2,19.0,-7.1,
C=CCn1c(SCc2ccc(C(=O)O)cc2)nc2sc(C)c(C)c2c1=O,28.9,-22.1,0.9,-0.5,-2.3,.,.,
Cc1ccc(/C=C2\SC(=S)N(CCC(=O)NNC(=O)c3ccccc3O)C2=O)cc1,5.7,9.0,-0.6,-1.7,-2.8,.,.,
O=C(Nc1nc(-c2ccccn2)cs1)c1ncc(Cl)c(Cl)c1Cl,8.7,26.8*,-0.1,-0.6,-1.0,21.2*,0.6,
CC(C1CC1)N(Cc1ccccc1)C(=S)Nc1cccc(C(F)(F)F)c1 (stereo not given),-7.2,20.6*,0.6,-2.1,-3.8,8.6,-6.0,
COc1cc(NC(=S)N2CCN(c3ccccn3)CC2)c(OC)cc1Cl,-0.9,22.5*,0.8,0.7,-12.4,15.6,-5.6,
COc1cc(/C=N/n2c(COc3ccccc3)n[nH]c2=S)cc(OC)c1OC(C)=O,28.5,23.9*,0.1,2.0,1.1,16.7,-1.5,

# Screening results deposited in PubChem BioAssay by The Scripps Research Institute Molecular Screening Center.
